According to the supplement of paper PMC10849652:
About 8,800 targets were measured; listed, in parts, are those with a hit and a random draw of the rest. About 0.5% of all pairs of compound and target were hits.

Columns and labels:
Assay in all cases: log2 fold change, soluble protein after heating vs DMSO (PISA); higher = thermal stabilisation; K562 lysate, 10 uM; active = over 0.2 and 3.5 SD of the protein, either way, in both replicates (recomputed)
[1] = compound: CS(=O)(=O)CCNCc1ccc(-c2ccc3ncnc(Nc4ccc(OCc5cccc(F)c5)c(Cl)c4)c3c2)o1 [lapatinib]
Summary of the method: (§1)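 The values are log-two fold changes in thermal stability compared with solvent controls and come from duplicates. They were obtained by TMTpro 16plex LC-MS/MS, with channel sums equalised, on the supernatant after 21,000xg for 90 min. That supernatant came from crude K562 extract at 1 mg/mL protein treated with 10 μM compound for 30 min, heated for 3 min across 48°C-58°C, pooled and brought to 0.5% NP-40 at 4°C.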

[2] = compound: CS(=O)(=O)N1CCN(Cc2cc3nc(-c4cccc5[nH]ncc45)nc(N4CCOCC4)c3s2)CC1 [pictilisib]
Summary of the method: as §1

[3] = compound: C[C@@H](Oc1cc(-c2cnn(C3CCNCC3)c2)cnc1N)c1c(Cl)ccc(F)c1Cl [crizotinib]
Summary of the method: as §1

[4] = compound: C[C@H](C1=CC=C(C=C1)C(=O)NC2=C3C=CNC3=NC=C2)N
Summary of the method: as §1

[5] = compound: C[C@H](Nc1ncnc2nc[nH]c12)c1cc2cccc(Cl)c2c(=O)n1-c1ccccc1 [duvelisib]
Summary of the method: as §1

[6] = compound: Cc1cc(Nc2cc(CN3CCOCC3)c3nc(C)c(Cc4ccc(Cl)cc4F)n3n2)n[nH]1 [gandotinib]
Summary of the method: as §1

[7] = compound: Cc1cc(Nc2cc(N3CCN(C)CC3)nc(Sc3ccc(NC(=O)C4CC4)cc3)n2)n[nH]1 [tozasertib]
Summary of the method: as §1

[8] = compound: Cc1ccc(-n2nc(C(C)(C)C)cc2NC(=O)Nc2ccc(OCCN3CCOCC3)c3ccccc23)cc1 [doramapimod]
Summary of the method: as §1

[9] = compound: Cc1ccc(NC(=O)c2ccc(CN3CC[C@H](N(C)C)C3)c(C(F)(F)F)c2)cc1Nc1nccc(-c2cncnc2)n1 [bafetinib]
Summary of the method: as §1

[10] = compound: Cc1cccc(CC(=O)N2CCc3c2ccc(-c2cn(C)c4ncnc(N)c24)c3F)n1
Summary of the method: as §1

[11] = compound: Cc1cn(-c2cc(NC(=O)c3ccc(C)c(Nc4nccc(-c5cccnc5)n4)c3)cc(C(F)(F)F)c2)cn1 [nilotinib]
Summary of the method: as §1

[12] = compound: Cc1nc(Nc2n[nH]c3c2CN(C(=O)N[C@H](CN(C)C)c2ccccc2)C3(C)C)c2sccc2n1
Summary of the method: as §1

[13] = compound: Cc1nc(Nc2ncc(C(=O)Nc3c(C)cccc3Cl)s2)cc(N2CCN(CCO)CC2)n1 [dasatinib]
Summary of the method: as §1

[14] = compound: Cc1ncc(-c2ccnc(Nc3ccc(S(C)(=O)=O)cc3)n2)n1C(C)C
Summary of the method: as §1

[15] = compound: Cn1cc(-c2ccc3c(c2)CCN3C(=O)Cc2cccc(C(F)(F)F)c2)c2c(N)ncnc21
Summary of the method: as §1

[16] = compound: Cn1cc(CNCC2CCN(c3ncc(C(=O)NO)cn3)CC2)c2ccccc21 [quisinostat]
Summary of the method: as §1

[17] = compound: Cn1cncc1[C@@](N)(c1ccc(Cl)cc1)c1ccc2c(c1)c(-c1cccc(Cl)c1)cc(=O)n2C [tipifarnib]
Summary of the method: as §1

[18] = compound: NC(=O)Nc1cc(-c2cccc(F)c2)sc1C(=O)N[C@H]1CCCNC1
Summary of the method: as §1

[19] = compound: NC(=O)c1cnc(N[C@@H]2CCCC[C@@H]2N)nc1Nc1cccc(-n2nccn2)c1
Summary of the method: as §1

[20] = compound: NC1(c2ccc(-c3nc4ccn5c(=O)[nH]nc5c4cc3-c3ccccc3)cc2)CCC1
Summary of the method: as §1

Measured: log2 fold change

TEX30 (UniProt Q5JUR7)
inactive: [1] -0.07 | [2] -0.122 | [3] -0.035 | [5] 0.102 | [6] 0.007 | [7] -0.003 | [8] 0.036 | [9] 0.066 | [10] 0.069 | [11] -0.036 | [12] 0.072 | [13] -0.109 | [14] 0.003 | [15] -0.004 | [16] 0.007 | [17] 0 | [18] 0.046 | [19] -0.017 | [20] -0.052
active: [4] -0.517

TIAL1 isoform 2 (UniProt Q01085)
UniProt Q01085, sequence (Q01085 whole entry, looked up): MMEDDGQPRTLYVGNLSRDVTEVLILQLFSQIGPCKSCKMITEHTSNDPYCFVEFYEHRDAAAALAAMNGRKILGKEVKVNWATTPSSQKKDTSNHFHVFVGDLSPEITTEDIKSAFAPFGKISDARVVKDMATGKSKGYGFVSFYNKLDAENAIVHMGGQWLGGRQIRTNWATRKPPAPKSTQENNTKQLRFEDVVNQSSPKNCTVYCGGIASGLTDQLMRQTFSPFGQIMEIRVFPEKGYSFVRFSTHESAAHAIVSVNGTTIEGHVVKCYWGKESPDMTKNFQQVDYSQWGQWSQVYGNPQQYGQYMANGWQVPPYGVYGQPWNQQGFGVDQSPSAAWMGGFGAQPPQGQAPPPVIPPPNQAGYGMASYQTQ
active: [11] -0.603
inactive: [1] -0.013 | [2] -0.063 | [3] 0.038 | [4] -0.024 | [5] -0.014 | [6] 0.054 | [7] 0.011 | [8] 0.007 | [9] 0 | [10] 0.001 | [12] -0.013 | [13] 0.025 | [14] -0.015 | [15] 0.028 | [16] 0.039 | [17] -0.037 | [18] -0.016 | [19] 0.004 | [20] 0.033

TECR (UniProt Q9NZ01)
inactive: [1] -0.082 | [2] -0.032 | [3] -0.138 | [4] 0.011 | [5] -0.056 | [7] 0.056 | [8] -0.045 | [9] -0.049 | [10] 0.015 | [11] -0.06 | [12] 0.018 | [13] -0.062 | [14] -0.011 | [15] -0.043 | [16] -0.024 | [17] -0.09 | [18] 0.041 | [19] -0.009 | [20] -0.047
active: [6] -0.448

TUBB4B (UniProt P68371)
UniProt P68371, sequence (P68371 whole entry, looked up): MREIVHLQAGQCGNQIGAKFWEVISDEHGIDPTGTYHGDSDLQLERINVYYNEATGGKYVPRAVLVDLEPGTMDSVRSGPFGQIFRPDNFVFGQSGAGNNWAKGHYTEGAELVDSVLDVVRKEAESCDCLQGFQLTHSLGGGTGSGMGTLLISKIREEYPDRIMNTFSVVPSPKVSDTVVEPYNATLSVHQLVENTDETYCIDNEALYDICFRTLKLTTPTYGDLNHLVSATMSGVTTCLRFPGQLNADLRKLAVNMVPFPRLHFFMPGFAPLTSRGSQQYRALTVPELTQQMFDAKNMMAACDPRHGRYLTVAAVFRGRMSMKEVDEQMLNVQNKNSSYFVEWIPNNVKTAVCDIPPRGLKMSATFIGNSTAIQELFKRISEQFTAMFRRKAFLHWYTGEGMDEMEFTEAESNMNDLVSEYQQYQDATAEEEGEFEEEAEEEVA
inactive: [1] 0.027 | [2] 0.017 | [3] -0.027 | [4] 0.053 | [5] -0.029 | [6] 0.004 | [7] 0.011 | [8] -0.024 | [9] 0.027 | [10] -0.043 | [11] 0.049 | [12] -0.05 | [13] -0.025 | [14] -0.034 | [15] -0.005 | [16] 0.033 | [17] -0.001 | [18] 0.006 | [19] -0.019 | [20] 0.009

TTC37 (UniProt Q6PGP7)
UniProt Q6PGP7, sequence (Q6PGP7 whole entry, looked up): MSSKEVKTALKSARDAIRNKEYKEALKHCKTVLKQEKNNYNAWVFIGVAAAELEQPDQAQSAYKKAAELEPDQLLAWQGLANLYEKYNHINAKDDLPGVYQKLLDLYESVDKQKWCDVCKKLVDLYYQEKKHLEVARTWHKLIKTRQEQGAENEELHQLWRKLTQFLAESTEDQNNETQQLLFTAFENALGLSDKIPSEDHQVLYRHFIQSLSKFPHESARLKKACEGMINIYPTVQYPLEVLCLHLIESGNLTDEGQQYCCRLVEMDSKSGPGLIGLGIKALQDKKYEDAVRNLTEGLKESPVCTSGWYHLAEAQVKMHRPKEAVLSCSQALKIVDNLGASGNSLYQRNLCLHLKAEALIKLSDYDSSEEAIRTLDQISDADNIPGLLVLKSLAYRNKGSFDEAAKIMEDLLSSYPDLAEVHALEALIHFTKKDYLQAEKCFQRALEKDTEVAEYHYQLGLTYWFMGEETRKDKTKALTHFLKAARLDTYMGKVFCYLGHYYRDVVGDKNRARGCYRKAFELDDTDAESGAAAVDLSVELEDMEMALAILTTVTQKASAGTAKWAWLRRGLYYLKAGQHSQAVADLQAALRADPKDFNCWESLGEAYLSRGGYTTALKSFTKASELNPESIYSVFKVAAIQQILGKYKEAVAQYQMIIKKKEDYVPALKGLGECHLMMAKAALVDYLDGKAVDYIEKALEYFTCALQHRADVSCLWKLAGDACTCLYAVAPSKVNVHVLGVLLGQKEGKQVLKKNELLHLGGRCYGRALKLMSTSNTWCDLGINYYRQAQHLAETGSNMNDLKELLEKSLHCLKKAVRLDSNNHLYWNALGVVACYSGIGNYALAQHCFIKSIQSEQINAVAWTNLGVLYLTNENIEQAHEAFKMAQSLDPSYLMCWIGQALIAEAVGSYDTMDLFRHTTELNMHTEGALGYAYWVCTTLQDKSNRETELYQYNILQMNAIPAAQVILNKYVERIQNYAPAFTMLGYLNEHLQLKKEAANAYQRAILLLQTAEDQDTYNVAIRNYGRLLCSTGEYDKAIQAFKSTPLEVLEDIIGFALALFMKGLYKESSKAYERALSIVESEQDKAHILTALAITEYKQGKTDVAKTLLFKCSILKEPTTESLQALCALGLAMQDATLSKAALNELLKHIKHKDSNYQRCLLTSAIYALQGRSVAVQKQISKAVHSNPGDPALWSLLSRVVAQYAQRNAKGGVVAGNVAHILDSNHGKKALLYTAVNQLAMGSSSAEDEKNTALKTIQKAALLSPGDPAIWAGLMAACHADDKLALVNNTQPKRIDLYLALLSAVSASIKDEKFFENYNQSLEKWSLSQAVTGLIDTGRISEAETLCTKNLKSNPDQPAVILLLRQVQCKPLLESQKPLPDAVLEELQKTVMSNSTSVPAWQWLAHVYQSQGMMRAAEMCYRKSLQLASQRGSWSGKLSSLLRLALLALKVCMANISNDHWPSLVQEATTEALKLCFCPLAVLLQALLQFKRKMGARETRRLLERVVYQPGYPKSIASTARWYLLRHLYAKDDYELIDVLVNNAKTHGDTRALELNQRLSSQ
inactive: [1] -0.157 | [2] -0.03 | [3] -0.202 | [5] 0.096 | [8] 0.069 | [9] -0.26 | [11] 0.03 | [12] -0.001 | [13] -0.163 | [14] 0.013 | [15] -0.085 | [17] -0.012 | [18] 0.065 | [19] 0.005 | [20] -0.087
active: [16] -0.408

UBAP2 (UniProt Q5T6F2)
UniProt Q5T6F2, sequence (Q5T6F2 whole entry, looked up): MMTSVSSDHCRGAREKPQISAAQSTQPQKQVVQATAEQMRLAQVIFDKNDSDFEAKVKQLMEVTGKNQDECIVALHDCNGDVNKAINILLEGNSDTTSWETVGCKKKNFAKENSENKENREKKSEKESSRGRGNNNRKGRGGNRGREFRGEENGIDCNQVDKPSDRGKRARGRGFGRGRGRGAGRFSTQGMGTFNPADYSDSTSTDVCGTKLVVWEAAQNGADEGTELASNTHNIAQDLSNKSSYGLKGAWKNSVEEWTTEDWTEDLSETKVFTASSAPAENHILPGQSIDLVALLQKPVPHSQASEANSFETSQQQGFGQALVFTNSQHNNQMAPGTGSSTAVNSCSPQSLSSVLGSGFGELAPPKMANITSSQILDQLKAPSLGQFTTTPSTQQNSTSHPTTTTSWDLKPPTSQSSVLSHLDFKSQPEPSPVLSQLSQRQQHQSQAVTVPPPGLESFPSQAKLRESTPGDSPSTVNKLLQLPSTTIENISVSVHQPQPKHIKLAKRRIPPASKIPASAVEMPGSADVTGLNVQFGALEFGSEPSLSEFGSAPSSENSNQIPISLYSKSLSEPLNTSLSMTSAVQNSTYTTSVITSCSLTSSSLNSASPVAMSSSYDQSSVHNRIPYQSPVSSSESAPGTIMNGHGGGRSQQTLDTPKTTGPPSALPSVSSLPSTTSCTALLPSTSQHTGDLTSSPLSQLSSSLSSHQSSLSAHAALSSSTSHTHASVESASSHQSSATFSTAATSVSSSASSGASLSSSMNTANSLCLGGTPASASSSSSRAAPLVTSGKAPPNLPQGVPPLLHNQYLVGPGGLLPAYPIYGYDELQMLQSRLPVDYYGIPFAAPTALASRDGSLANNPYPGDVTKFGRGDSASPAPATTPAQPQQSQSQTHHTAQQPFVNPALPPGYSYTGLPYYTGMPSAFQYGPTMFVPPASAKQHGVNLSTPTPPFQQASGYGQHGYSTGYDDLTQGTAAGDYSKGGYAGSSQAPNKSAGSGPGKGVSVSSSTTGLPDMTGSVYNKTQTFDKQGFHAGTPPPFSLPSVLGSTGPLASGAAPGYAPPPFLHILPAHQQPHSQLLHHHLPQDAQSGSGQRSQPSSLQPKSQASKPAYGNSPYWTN
inactive: [1] -0.04 | [2] -0.079 | [3] 0.091 | [4] -0.173 | [5] -0.003 | [6] 0.095 | [7] -0.02 | [8] -0.097 | [9] -0.066 | [10] 0.061 | [11] -0.093 | [12] 0.008 | [13] -0.042 | [14] 0.021 | [15] -0.023 | [16] -0.008 | [17] -0.073 | [18] 0.019 | [19] 0.016 | [20] 0.029

TBC1D20 isoform 3 (UniProt Q96BZ9)
UniProt Q96BZ9, sequence (Q96BZ9 whole entry, looked up): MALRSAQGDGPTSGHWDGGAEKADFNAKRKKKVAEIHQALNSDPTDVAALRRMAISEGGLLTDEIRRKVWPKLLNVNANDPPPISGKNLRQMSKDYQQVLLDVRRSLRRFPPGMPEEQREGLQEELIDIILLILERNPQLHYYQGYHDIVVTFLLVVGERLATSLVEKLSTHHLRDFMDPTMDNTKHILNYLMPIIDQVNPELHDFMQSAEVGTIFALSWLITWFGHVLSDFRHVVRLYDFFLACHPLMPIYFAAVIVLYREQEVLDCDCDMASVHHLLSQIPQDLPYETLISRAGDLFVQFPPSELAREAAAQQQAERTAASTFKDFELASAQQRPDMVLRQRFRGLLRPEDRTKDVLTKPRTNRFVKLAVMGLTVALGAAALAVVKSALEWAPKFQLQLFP
inactive: [1] -0.019 | [2] -0.12 | [3] -0.066 | [4] -0.087 | [5] 0.021 | [6] -0.105 | [7] -0.017 | [8] -0.095 | [9] -0.303 | [10] 0.025 | [13] 0.027 | [15] -0.053 | [16] -0.021 | [18] 0.067 | [19] -0.072 | [20] -0.006

TUBAL3 (UniProt A6NHL2)
inactive: [1] -0.07 | [2] -0.034 | [4] -0.434 | [5] -0.001 | [6] 0.312 | [7] 0.09 | [9] -0.232 | [11] 0.068 | [12] -0.189 | [13] -0.074 | [14] 0.103 | [15] 0.082 | [17] 0.141 | [19] -0.025 | [20] -0.142
active: [10] 0.567

THAP9 (UniProt Q9H5L6)
UniProt Q9H5L6, sequence (Q9H5L6 whole entry, looked up): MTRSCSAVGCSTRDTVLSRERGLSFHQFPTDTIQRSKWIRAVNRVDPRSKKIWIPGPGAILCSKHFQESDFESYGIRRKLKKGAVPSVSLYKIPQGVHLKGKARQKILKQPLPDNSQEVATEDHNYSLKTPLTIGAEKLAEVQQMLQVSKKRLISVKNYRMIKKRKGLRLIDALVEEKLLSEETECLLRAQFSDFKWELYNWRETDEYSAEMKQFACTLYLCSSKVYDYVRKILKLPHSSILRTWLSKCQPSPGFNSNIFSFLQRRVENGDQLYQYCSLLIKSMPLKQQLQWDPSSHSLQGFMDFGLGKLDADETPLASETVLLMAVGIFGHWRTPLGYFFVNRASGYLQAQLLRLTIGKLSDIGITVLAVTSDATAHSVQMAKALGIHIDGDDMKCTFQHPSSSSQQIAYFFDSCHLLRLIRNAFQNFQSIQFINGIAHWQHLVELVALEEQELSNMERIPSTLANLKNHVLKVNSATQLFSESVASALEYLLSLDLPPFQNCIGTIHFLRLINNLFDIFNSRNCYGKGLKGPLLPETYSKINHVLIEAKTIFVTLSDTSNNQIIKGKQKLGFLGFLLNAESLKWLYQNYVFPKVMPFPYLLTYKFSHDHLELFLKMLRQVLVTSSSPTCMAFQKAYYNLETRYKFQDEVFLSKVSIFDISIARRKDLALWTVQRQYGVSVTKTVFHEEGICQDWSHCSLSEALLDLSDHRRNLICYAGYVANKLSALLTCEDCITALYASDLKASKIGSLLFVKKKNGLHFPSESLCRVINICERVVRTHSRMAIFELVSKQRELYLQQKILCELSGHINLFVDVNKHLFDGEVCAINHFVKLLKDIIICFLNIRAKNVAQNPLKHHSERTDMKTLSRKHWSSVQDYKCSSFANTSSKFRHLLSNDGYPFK
active: [4] -0.675
inactive: [1] -0.035 | [2] -0.154 | [3] -0.203 | [5] 0.012 | [6] 0.429 | [7] -0.045 | [8] 0.009 | [9] -0.007 | [10] 0.323 | [13] 0.025 | [15] -0.032 | [16] -0.455 | [18] 0.07 | [19] 0.179

TUBB4A (UniProt M0QYM7)
active: [4] -1.05
inactive: [1] -0.009 | [2] -0.067 | [3] -0.176 | [6] 0.39 | [7] 0.138 | [8] 0.116 | [9] -0.516 | [10] 0.42 | [11] -0.029 | [12] -0.009 | [14] 0.039 | [16] -0.116 | [17] 0.013 | [18] 0.107 | [19] -0.048 | [20] 0.126

TCF20 (UniProt Q9UGU0)
inactive: [1] -0.049 | [2] -0.034 | [3] 0.019 | [4] 0.011 | [5] 0.094 | [6] 0.108 | [8] -0.032 | [9] -0.001 | [10] -0.005 | [13] 0.001 | [15] -0.057 | [16] 0.193 | [18] -0.006 | [19] 0.11 | [20] 0.068

TMSB4X (UniProt P62328)
UniProt P62328, sequence (P62328 whole entry, looked up): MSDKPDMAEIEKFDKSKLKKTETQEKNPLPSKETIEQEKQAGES
inactive: [1] 0.12 | [2] -0.553 | [3] 0.015 | [4] -0.132 | [6] 0.65 | [7] 0.123 | [8] -0.24 | [9] -0.546 | [10] -0.166 | [11] -0.105 | [12] -0.107 | [14] 0.115 | [16] -0.024 | [17] -0.071 | [18] 0.263 | [19] -0.027 | [20] 0
